Screening data from PubChem BioAssay.
ELG1 repair inh: ELG1-dependent DNA repair inhibition. HEK293T ELG1-luciferase reporter, luminescence, 16 h; DNA damage induced by 5-fluorouridine. Potency, µM (highest dose often 46.1 µM), without a hit: at the highest dose activity change, negative = inhibition, actives largely listed as inhibitors. 330,000 tested, 2.3% active; note: % is set by controls: 0 for no effect and ±100 for the full control effect; nearly all actives have a fitted effect of over 55% in size
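HEK293T cells expressing luciferase-tagged ELG1 (2,000/well) received 5-Fluorouridine plus compound or DMSO for 16 hr at 37 °C. Luciferase was read by ONE-Glo luminescence after 30 min at room temperature.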
ELG1 genotoxic: induces genotoxicity in HEK293T cells with luciferase-tagged ELG1; 330,000 tested, 1.3% active; HEK293T ELG1-luciferase reporter, luminescence, 16 h; AID 504466; Potency, µM (top dose mostly 46 µM), without a hit: top-dose activity change, positive = activation, actives largely listed as activators; note: % of control where 0% means no effect; nearly all actives have a fitted effect of over 60% in size
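After overnight (16 hr) compound treatment at 37 °C, ELG1-luciferase HEK293T cells were lysed with ONE-Glo; luminescence quantified 30 min later at room temperature.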
NPC1 promoter act: activators of NPC1 promoter; Huh7 NPC1 promoter luciferase reporter, 24 h; Potency, µM (doses to about 9.22 µM), inactives show at the top dose activation, hits mostly activators; 320,000 tested, 2.4% active; note: % of control where 0% means no effect; nearly all actives have a fitted effect of over 60% in size
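Stable NPC1-promoter luciferase Huh7 line; cpd (DMSO) 24 h, 37 °C, 5% CO2; Amplite luciferase reagent 10 min RT; luminescence readout. qHTS format.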
FLuc modulator: inhibits or activates purified firefly luciferase, miR-21 counter-screen. P08659. AID 588342. 360,000 tested, 6.9% active. purified FLuc, Km substrates, luminescence inhibition. Potency, µM (top dose mostly 57.5 µM), without a hit: at the highest dose activity change, negative = inhibition, most hits filed as inhibitors;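 note: plate controls were vehicle for no effect and reference inhibitor for full effect; nearly all actives have a fitted effect of over 55% in size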
Target sequence (P08659 whole entry, looked up): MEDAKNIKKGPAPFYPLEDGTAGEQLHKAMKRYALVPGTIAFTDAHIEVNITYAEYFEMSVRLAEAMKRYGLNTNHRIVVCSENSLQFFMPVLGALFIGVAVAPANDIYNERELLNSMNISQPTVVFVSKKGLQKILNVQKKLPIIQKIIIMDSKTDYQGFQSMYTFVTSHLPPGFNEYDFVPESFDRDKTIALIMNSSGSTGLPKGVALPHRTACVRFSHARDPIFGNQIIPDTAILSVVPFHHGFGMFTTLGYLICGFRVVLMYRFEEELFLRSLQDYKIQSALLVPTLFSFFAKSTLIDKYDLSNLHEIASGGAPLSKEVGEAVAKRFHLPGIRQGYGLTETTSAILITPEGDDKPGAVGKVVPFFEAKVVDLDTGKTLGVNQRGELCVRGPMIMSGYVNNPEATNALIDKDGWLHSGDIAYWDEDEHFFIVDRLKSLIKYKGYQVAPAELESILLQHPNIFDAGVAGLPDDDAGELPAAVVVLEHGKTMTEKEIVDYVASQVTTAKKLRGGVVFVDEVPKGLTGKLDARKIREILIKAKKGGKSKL
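Purified P. pyralis luciferase, 10 nM final, with Km-level 10 uM D-luciferin and 10 uM ATP in 50 mM Tris acetate pH 7.5, 10 mM Mg acetate, 0.01% Tween-20, 0.05% BSA; 6-point qHTS titration about 60 µM downward; luminescence read.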
Rab9 promoter act: Rab9 promoter activation. Huh7 Rab9 promoter-luciferase reporter, luminescence, 24 h. Potency, µM (highest dose often 9.22 µM), for the others: at the top dose activation, negative = inhibition, hits mostly activators. AID 485297. 320,000 tested, 2.8% active; note: % of control where 0% means no effect; nearly all actives have a fitted effect of over 60% in size
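Huh7 cells stably carrying Rab9 promoter–luciferase reporter, plated 1500 cells/well, compound added after 2 h and incubated 24 h at 37 °C; luciferase luminescence then read after 10 min with detection reagent.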
SMN2 splice enh: SMN2 splice variant enhancement | HEK293 SMN2-luciferase splicing reporter, luminescence, 30-36 h | Potency, µM (titrated, usually from 46.1 µM), without a hit: at the top dose activity change, positive = activation, most hits filed as activators | 210,000 tested, 2.8% active | AID 1458; note: % of control where 0% means no effect; nearly all actives have a fitted effect of over 55% in size
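qHTS luciferase splicing reporter: luminescence rises when SMN2 exon 7 is included in transfected HEK293 cells. Compound exposure lasted 30-36 h at 37C, with 4.5 mM final sodium butyrate as control, followed by a ONE-Glo read.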
Numbers without * were called inactive; ? = inconclusive; . = no result shown; [ ] = dose if it differs, or a comment. An excerpt weighted towards active compounds, which were near 9.4% of everything screened. Calls come from the whole dose curve; as a rule, active = well fitted curve in the direction sought with a large enough effect; inconclusive = small, poorly fitted or top-dose-only effect, or another doubt; inactive = no such curve, though single readings can be large; an effect the other way counts as inactive or inconclusive. Potency is the fitted concentration of half-maximal effect.

SMILES	ELG1 repair inh	ELG1 genotoxic	NPC1 promoter act	FLuc modulator	Rab9 promoter act	SMN2 splice enh
COC(=O)c1ccc(C#Cc2ccccc2)o1	?	14%	19%	17µM*	17%	.
CCOc1ccc(C(=O)Nc2ccc3nc(SCC(=O)N4CCc5ccccc54)sc3c2)cc1	.	.	.	-7%	.	.
CCOc1ccc(C(=O)Nc2cc(C)on2)cc1	?	?	1.1µM*	3.4µM*	1.4µM*	8.9µM*
CCN1CCN(C(=O)c2cc3c(s2)-c2c(C)cccc2OC3)CC1	?	?	?	11µM*	4µM*	.
CCOc1ccc(C(=O)Nc2c(C(=O)Nc3ccccc3OC)oc3ccccc23)cc1OCC	.	.	.	?	.	9%
O=C(/C=C/c1ccc(Cl)cc1)NC1CC2CCC1C2 (stereo not drawn)	?	?	7%	24µM*	11%	3%
O=C(CCC(=O)N1CCN(c2ccc(F)cc2)CC1)N1CCN(c2ccc(F)cc2)CC1	?	-8%	-4%	4%	-2%	.
COc1ccc(S(=O)(=O)NCCc2csc(-c3cccc(F)c3)n2)cc1OC	.	.	.	-7%	.	.
CC(/C=N/N1CCN(c2ccccc2)CC1)=C\c1ccco1	?	?	2µM*	2.4µM*	?	14µM*
O=C(O)c1cccc(-n2cccc2C=C2C(=O)c3ccccc3C2=O)c1	?	9%	-2%	12µM*	-3%	.
Cc1cc2nc(-c3cccnc3SCC(=O)NCc3ccco3)[nH]c2cc1C	?	?	4µM*	0.95µM*	3.2µM*	13µM*
Cc1cccc2nc(-c3cccnc3)c(NCCC(C)C)n12	5%	-1%	-6%	-17%	0%	-13%
Cc1ccc(-n2nc(C(=O)NC(C)C)c(=O)n(C)c2=O)cc1	.	.	.	-1%	.	.
Cc1ccc(Oc2ccc(OCC(=O)Nc3ccncc3)cc2)cc1	?	3%	.	.	.	.
C/C(=N\NC(=O)c1nn(C)cc1Br)c1cccc(NC(=O)c2ccncc2)c1	28%	1%	8%	12µM*	18%	12%
O=C(Nc1ccc(C(=O)Oc2ccccc2)c(O)c1)c1ccccc1	-4%	1%	11%	?	28%	-16%
Clc1cccc(-n2ncc3c(Nc4ccc5c(c4)OCCO5)ncnc32)c1	.	.	.	13µM*	.	.
CCc1cnc2c(c1SCc1c(F)cccc1Cl)c(=O)n(C)c(=O)n2C	.	.	.	-4%	.	.
O=C(Nc1ccccc1C(=O)NC1CC1)c1ccccc1	23%	2%	-6%	4%	-2%	.
CSC(=Nc1ccccc1)C(C#N)c1nc2ccccc2[nH]1 (stereo not drawn)	-15%	3%	0%	-3%	2%	.
Cc1cc(SCC(=O)Nc2ccc(C(F)(F)F)cc2)nc(=O)[nH]1	.	.	.	-8%	.	.
Cc1[nH]n(-c2ccccc2)c(=O)c1C=Nc1cccc2cccnc12	?	-8%	-36%	?	-37%	-12%
c1ccc(-c2cn(-c3ccccc3)c3[n+]2CCS3)cc1	4.6µM*	-5%	-22%	-4%	-16%	-41%
COc1ccc(/C=C2\SC(=S)N(CCC(=O)Nc3ccccc3C(=O)O)C2=O)cc1	2%	-2%	-5%	21µM*	-1%	.
CCc1ccc(-c2nc(CSCC(=O)NC3CC3)c(C)o2)cc1	-7%	2%	-15%	19µM*	-29%	.
SMILES	ELG1 repair inh	ELG1 genotoxic	NPC1 promoter act	FLuc modulator	Rab9 promoter act	SMN2 splice enh
Fc1ccc(Nc2nc(N3CCOCC3)nc(N3CCOCC3)n2)cc1	?	3%	-4%	-1%	0%	.
CC1CCc2sc(C(=O)OC(C)C(=O)Nc3ncc(Cl)cc3Cl)cc2C1 (stereo not drawn)	10%	4%	2%	-3%	0%	0%
CCCCOC(=O)Nc1ccc(S(=O)(=O)Nn2cnnc2)cc1	1%	0%	-2%	-8%	-3%	4%
Clc1ccc(-c2nnc3sc(-c4ccccn4)nn23)cc1	3%	1%	-5%	-1%	2%	-1%
CSc1cccc(NC(=O)Nc2ccccc2C(N)=O)c1	-4%	2%	-5%	11µM*	3%	.
O=C1C(Cl)=C(Nc2cccc(O)c2)C(=O)N1Cc1ccccc1	-8%	-7%	-5%	-6%	-15%	-7%
C/C(=N\NC(=O)c1ccncc1)c1cccc(NC(=O)c2ccc(C(C)(C)C)cc2)c1	?	-21%	1.4µM*	0.12µM*	2µM*	.
COc1ccc(CCC(=O)NCc2nc3cccnc3n2Cc2cccc(OC)c2)cc1	.	.	.	-5%	.	.
Cc1ccc(-n2cc3c(c2-c2ccccc2Br)c(=O)n(C)c(=O)n3C)cc1N	.	.	.	4%	.	10%
Fc1ccc(-c2cnn3c(-c4ccncc4)ccnc23)cc1	?	7%	0.35µM*	1.2µM*	0.4µM*	4.5µM*
COc1ccccc1NC(=O)Nc1nc(CC(=O)NCc2c(F)cccc2F)cs1	?	-1%	0%	1%	1%	.
CCOC(=O)c1nc2sc3c(c2c(=O)[nH]1)CCCC3	0%	-6%	1%	19µM*	-1%	3%
Cn1nnnc1Sc1ncnc2scc(-c3ccc([N+](=O)[O-])cc3)c12	7.3µM*	-8%	-11%	0%	-26%	.
COc1ccc(C2CC(c3ccccc3)=NN2C(=O)c2cccs2)cc1 (stereo not drawn)	?	3%	21%	17µM*	?	.
O=C(NCCc1ccccc1)c1nnc(Cc2cccc(F)c2)o1	.	.	.	-20%	.	.
CCOC(=O)CSc1nc(-c2ccc(F)cc2)cc(C(F)(F)F)c1C#N	.	.	.	-5%	.	2%
COc1ncccc1-c1nnn(-c2ccc(Cl)nc2)n1	?	5%	26%	?	?	.
CC(C)(C)c1nc2scc(-c3ccc(Br)cc3)c2c(=O)o1	?	-9%	1%	0%	12%	8%
Cc1ccc(CN2C(=O)CC(c3ccc(Cl)cc3)c3c(C)nn(-c4nc(C)cc(C)n4)c32)cc1 (stereo not drawn)	.	.	.	-4%	.	.
COc1cc(/C=C/C(=O)c2c(O)cc(C)oc2=O)cc(OC)c1O	?	-2%	1%	-16%	2%	-30%
CCCCC/C=C\C/C=C\C=C\[C@@H](O)C/C=C\CCCC(=O)O	.	.	.	.	.	-1%
COc1nccnc1NS(=O)(=O)c1ccc(N=Cc2c(C)[nH]n(-c3ccc(Cl)cc3)c2=O)cc1	?	3%	-2%	?	0%	2%
